# Shown are actives, neighbours in structure and some others; about 10% of the full set was active somewhere.
# HPGD inh – inhibitors of human 15-hydroxyprostaglandin dehydrogenase (HPGD) | P15428 | purified HPGD, NADH fluorescence kinetic, PGE2 substrate | Potency, µM, for inactives: top-dose activity change, negative = inhibition, most hits filed as inhibitors | 150,000 compounds, 4.3% hits; further: potency means the concentration at half of the fitted maximal effect
# Target sequence (P15428 whole entry, looked up): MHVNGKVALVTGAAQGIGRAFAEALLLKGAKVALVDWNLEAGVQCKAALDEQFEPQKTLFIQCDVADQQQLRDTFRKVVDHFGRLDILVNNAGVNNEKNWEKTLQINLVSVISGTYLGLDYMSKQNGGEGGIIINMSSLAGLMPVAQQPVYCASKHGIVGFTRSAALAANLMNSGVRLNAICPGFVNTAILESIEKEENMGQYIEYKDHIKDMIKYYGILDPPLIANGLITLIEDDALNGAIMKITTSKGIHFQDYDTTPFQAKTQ
#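 20 nM HPGD preincubated 15 min at room temperature with compound in 50 mM Tris-HCl pH 8, 0.01% Tween 20. Started with 1 mM NAD+ and 30 uM prostaglandin E2; NADH fluorescence (360/450 nm) read 5 times over 30-s intervals, last minus first.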
# Lamin A splicing – modulators of lamin A splicing | 200,000 compounds, 0.01% hits | HeLa LMNA splicing GFP/RFP minigene ratio, 48 h | AID 1487 | Potency, µM (top dose mostly 46.1 µM), inactives show at the top dose ratio change, negative = inhibition, usual class: inhibitors; active means well fitted inhibition curve with a large enough effect in the signal ratio, with a control signal flat, not every such curve was filed as active; inconclusive means small, poorly fitted or top-dose-only effect, or effect the other way, or a change in a side signal; the % refers to the signal ratio; further: potency means the concentration at half of the fitted maximal effect
#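 S3 HeLa stable clones carrying a lamin A-EGFP splicing minigene plus DsRed2 were seeded at 600 cells/well in Opti-MEM with 2% FBS, pin-dosed and incubated 48 h at 37°C. Acumen cytometry (488 nm) gave the GFP/RFP total-intensity ratio.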
# ALDH1A1 block – ALDH1A1 (human) enzyme inhibition. 220,000 compounds, 7.3% hits. Potency, µM (doses to about 75.3 µM), for inactives: at the highest dose activity, negative = inhibition, hits mostly inhibitors. Purified ALDH1A1, NADH fluorescence, propionaldehyde substrate. AID 1030;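 further: potency means the concentration at half of the fitted maximal effect; plate controls were no enzyme wells and a reference inhibitor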
# Target sequence (P00352 whole entry, looked up): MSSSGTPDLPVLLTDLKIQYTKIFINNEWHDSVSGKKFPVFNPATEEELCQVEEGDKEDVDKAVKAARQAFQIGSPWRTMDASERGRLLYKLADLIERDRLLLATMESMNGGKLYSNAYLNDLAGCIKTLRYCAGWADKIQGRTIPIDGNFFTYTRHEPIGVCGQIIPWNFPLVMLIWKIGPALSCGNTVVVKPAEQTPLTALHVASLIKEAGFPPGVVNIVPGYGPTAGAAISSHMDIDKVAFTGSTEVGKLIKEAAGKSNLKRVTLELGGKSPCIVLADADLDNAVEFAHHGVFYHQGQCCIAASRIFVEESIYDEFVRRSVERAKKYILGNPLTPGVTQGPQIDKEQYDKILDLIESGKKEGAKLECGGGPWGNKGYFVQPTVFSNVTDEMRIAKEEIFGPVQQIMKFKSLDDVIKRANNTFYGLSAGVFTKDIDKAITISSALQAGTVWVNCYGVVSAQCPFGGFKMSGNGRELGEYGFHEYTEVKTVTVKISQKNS
# 12-hLO inh – inhibitors of human 12-lipoxygenase (ALOX12); P18054; purified 12-hLO, xylenol orange hydroperoxide absorbance; Potency, µM (highest dose often 57.1 µM), without a hit: at the highest dose activity change, negative = inhibition, most hits filed as inhibitors; 150,000 compounds, 0.12% hits; AID 1452; active means well fitted inhibition curve with a large enough effect; inconclusive means small, poorly fitted or top-dose-only effect; further: potency means the concentration at half of the fitted maximal effect; nearly all actives have a fitted effect of over 55% in size
#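 150 nM 12hLO, 25 mM Hepes pH 7.0 + 0.01% Triton X-100; cpd preinc 15 min RT; 40 uM arachidonic acid, 30 min RT; Fe-XO 30 min; A573/A405 ratio as read-out.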
# PNC inhibitor – blocks assembly of the perinucleolar compartment. PC3M PTB-GFP, PNC prevalence imaging, 16 h; stronger effect = lower value. activity change (PNC), negative = inhibition, % at 10 µM. 140,000 compounds, 3.1% hits. AID 2417;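 active means readout at or below -70, meaning at least 70% loss of cells showing the perinucleolar compartment, a nuclear body marking cancer cells; inconclusive means readout between -30 and a set limit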;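 further: plate controls were DMSO wells for no effect and camptothecin positive control wells for full effect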
#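 Read-out is percentage of cells bearing a perinucleolar compartment, from automated 20x imaging of fixed, Hoechst-stained PC3M PTB-GFP cells. Cells were seeded 4 h, then exposed 16 h to compound (23 nl of library stock) in duplicate plates.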
# Numbers without * were called inactive; u = inconclusive; x = no result shown; [ ] = another dose, or the depositor's remark. Unless noted, the call rests on the fitted dose curve; in most records, active means well fitted inhibition curve with a large enough effect (not every such curve was filed as active); inconclusive means small, poorly fitted or top-dose-only effect, or another doubt; inactive means no such curve, though single readings can be large or run the other way. Unless noted, on the % scale 0 is the no-effect control and ±100 the full control effect.
SMILES,HPGD inh,Lamin A splicing,ALDH1A1 block,12-hLO inh,PNC inhibitor
CCSC1=N/C(=C\c2ccc(-c3ccccc3[N+](=O)[O-])o2)C(=O)S1,-19.1%,1.4%[0.0737 µM],0.316µM*,u,58.7
CN(C)S(=O)(=O)c1ccc(NC(=O)CCNC(=O)c2ccc([N+](=O)[O-])cc2)cc1,x,-7.1%[46 µM],10µM*,x,x
COc1ccc(S(=O)(=O)NCCOc2ccccc2)cc1-n1cnnn1,x,x,8.91µM*,x,x
COc1ccc(OC)c(NC(=O)C(=S)NC2CCCCC2)c1,x,x,8.91µM*,x,x
COc1ccc(C)cc1NC(=O)CSc1nnnn1Cc1ccccc1,-4.5%,-9.9%,-10.5%,-2.1%,37.1
Cc1ccc(S(=O)(=O)N(C)Cc2nc(-c3ccccc3)oc2C)cc1,x,5.1%[46 µM],x,x,x
Cc1ccc(-c2nc(CCNC(=O)C(=O)Nc3ccc(C)c(Cl)c3)cs2)cc1,x,-1.4%[46 µM],x,x,x
COc1cccc(C(=O)CN2CCN(S(=O)(=O)c3cccc([N+](=O)[O-])c3)CC2)c1,-10.3%,-2.1%,17.8µM*,-3.0%,1.8
COc1ccc(CNS(=O)(=O)c2ccc(OC)cc2)cc1,-4.8%,-8.5%,-6.7%,-0.7%,-11.6
CC1CCCN(S(=O)(=O)c2ccc(NC(=O)Cn3nnc(-c4ccccc4F)n3)cc2)C1 (configuration not stated),-6.1%,3.9%,u,-10.1%,-15.6
CCOC(=O)Cn1nc(Cc2ccccc2)c2ccccc2c1=O,-11.6%,-17.1%,-9.7%,-1.2%,u
Cc1ccc(S(=O)(=O)Nc2cccc(N(C)S(C)(=O)=O)c2)cc1[N+](=O)[O-],x,x,15.8µM*,x,x
COc1ccc(S(=O)(=O)N2c3cc(Cl)ccc3Oc3nc4ccccc4nc32)cc1,-7.6%,u,-15.0%,0.5%,-100.0*
S=C(c1ccc(Br)cc1)N1CCN(Cc2ccccc2)CC1,31.6µM*,2.1%,u,-2.1%,81.2
COc1ccccc1CNC(=O)c1cnc2sc(N3CCCCCC3)nn2c1=O,x,1.5%[46 µM],x,x,x
CCCN1C(=O)S/C(=C\c2ccc(N3CCOCC3)cc2C)C1=O,-11.2%,6.5%,1.58µM*,-3.0%,-14.5
Cc1ccc(CN(CC(=O)NC2CCCC2)C(=O)CSc2nnc(COc3ccccc3)o2)cc1,28.2µM*,-2.0%,u,-9.0%,-25.8
Cc1nc(N2CCCC2)ncc1C(=O)Nc1ccc(F)cc1F,x,14.5%[46 µM],x,x,x
Cn1c(SCC(=O)N2CCCc3ccccc32)nnc1-c1cccs1,-2.5%,-2.3%,-9.7%,-1.7%,u
COc1ccc(C(=O)N2CCC[C@@]3(CCN(CC(C)C)C3)C2)cc1,-13.9%,x,-13.5%,-2.8%,x
Cc1cc(C)cc(-n2ccn(CC(=O)Nc3ccccc3C(F)(F)F)c(=O)c2=O)c1,x,9.4%[46 µM],x,x,x
CN(C)S(=O)(=O)c1ccc(NC(=O)C2CCCN(C(=O)c3ccc(Cl)cc3)C2)cc1 (configuration not stated),-17.5%,u,12.6µM*,6.1%,5.7
COCCNCC(=O)NC12CC3CC(CC(C3)C1)C2,-7.0%,9.4%,-0.7%,6.9%,27.1
Cc1ccccc1Nc1cc(=O)oc2ccccc12,-19.7%,u,14.1µM*,-6.5%,-22.7
COCCNC(=O)c1cn(C)c2ccccc2c1=O,x,-10.8%[9.22 µM],3.55µM*,x,x
SMILES,HPGD inh,Lamin A splicing,ALDH1A1 block,12-hLO inh,PNC inhibitor
COc1ccc(C(=O)Oc2cc(/C=N/NS(=O)(=O)c3ccccc3)ccc2OC)cc1,-22.4%,-2.9%,3.16µM*,-22.7%,-14.7
Cc1ccc(-n2c(N)c(C(=O)N3CCOCC3)sc2=S)cc1,10µM*,-11.0%,3.16µM*,0.1%,-126.4*
CC(C)CCn1c(O)c(N=Nc2ccccn2)c2ccccc21,-10.3%,u,0.355µM*,-5.9%,u
CC1(C)Cc2c(C#N)c(OCC(=O)c3ccc(Cl)cc3)nc(-c3ccoc3)c2CO1,x,-3.1%,0.398µM*,-10.9%,-94.1*
CCN(CC)S(=O)(=O)c1cccc(NC(=O)c2cc(-c3cccs3)nn2-c2ccccc2)c1,-19.5%,-10.1%,-7.5%,-0.2%,10.4
O=C(NC1CCCCC1)N1CCN(c2ncccn2)CC1,-5.5%,13.6%,-5.9%,4.2%,-83.4*
CC(C)CCNC(=O)C(=O)Nc1c2c(nn1-c1ccc(Cl)cc1)CSC2,x,6.6%[46 µM],x,x,x
CCCNC(=O)c1ccc(Cn2c(SCC(=O)NC(C)C)nc3ccccc3c2=O)cc1,x,-13.1%[46 µM],x,x,x
CCOC(=O)c1c(/N=C/c2ccccc2O)sc2c1CCC2,x,-3.3%,-15.7%,-4.1%,-28.0
COc1ccc(NC(=O)N2CCCc3cccc(C)c32)cc1,x,x,-3.7%,x,x
COc1ccccc1-n1cnnc1SCC(=O)c1ccc[nH]1,-4.0%,-4.5%,u,2.5%,-11.2
CNCC(O)Cn1c(C(F)(F)F)nc2ccccc21 (configuration not stated),-6.3%,-0.7%,-3.2%,1.4%,-100.0*
O=C(c1ccco1)N1CCC2(CC1)CN(Cc1cc(C(F)(F)F)cc(C(F)(F)F)c1)C2,0.3%,x,u,-4.9%,x
CCCCOc1c(Br)cc(/C=N/O)cc1OCC,-7.9%,-1.0%,u,-9.0%,9.1
COc1ccc(C(=O)Nc2cc(Cl)ccc2OC(=O)c2ccc(OC)cc2)cc1,-7.9%,10.8%,1µM*,-8.7%,-12.2
CCCCCCCCCCCCCCC(C(=O)OC)C(O)(CC(=O)OC)C(=O)OC (configuration not stated),-1.6%,u,-0.3%,-6.7%,x
COc1ccc(NC(=O)CCN2C(=O)C3C4CCC(C4)C3C2=O)cc1 (configuration not stated),-8.6%,11.1%,12.6µM*,16.0%,-20.5
CC(C)Nc1nnc(SC(C)C(=O)NCc2ccc3c(c2)OCO3)s1 (configuration not stated),x,u,6.2%,x,x
CCCCCCn1c(CN2CCN(Cc3ccccc3)CC2)nc2c1c(=O)n(C)c(=O)n2C,-8.9%,-5.3%,u,-1.7%,u
COc1ccc(OC)c(C2CC(=O)N3CN(c4cccc(Cl)c4C)CSC3=C2C#N)c1 (configuration not stated),7.94µM*,2.9%,3.16µM*,u,-24.2
CCOC(=O)Cc1csc(NC(=O)c2sc3nc4ccc(CC)cc4cc3c2N)n1,-19.5%,1.8%,5.1%,10µM*,u
COc1ccc(NS(=O)(=O)c2ccc3nc(COc4cccc5ccccc45)[nH]c3c2)cc1,35.5µM*,u,22.4µM*,-12.2%,-11.6
Cc1ccc(N(Cc2cccs2)C(=O)c2ccccc2[N+](=O)[O-])cc1,x,4.8%[46 µM],x,x,x
CCCNC(=O)c1cnc2sc(N3CCCCCC3)nn2c1=O,x,-7.5%[46 µM],x,x,x
O=C(Nc1ccc2c(c1)OCO2)c1cccs1,25.1µM*,1.8%,u,-17.9%,-8.7
N=C(N)c1ccc(/C=C\c2ccc(C(=N)N)cc2)cc1,u,x,u,-3.2%[11.4 µM],x
CN(C)C1(CNC(=O)COc2ccc(C(C)(C)C)cc2)CCCCC1,x,17.5%[46 µM],x,x,x
CCN(CC(=O)Nc1ccc(C)c(F)c1)CC(=O)NC(C)C,x,x,3.16µM*,x,x
N[C@@H](Cc1cnc[nH]1)C(=O)O,-16.2%,-19.0%,-10.0%,5.7%,x
CCC(C)NC(=O)CN(c1ccc(OC)cc1)S(=O)(=O)c1ccc(NC(C)=O)cc1 (configuration not stated),-9.3%,1.9%,u,0.6%,-126.9*
